Assay results from PubChem BioAssay (EPA / NIEHS).
Records with an inconclusive call do not appear. The source made the active and inactive calls. How the source made its calls: active means hit-call score of the fitted dose curve at least 0.9, where 1 is the maximum; inconclusive means response in the unintended direction; inactive means score below 0.9.

These molecules were tested against human Phosphodiesterase 5 (PDE5), PDE5A (gene 8654) (UniProt O76074) (assay: NVS_ENZ_hPDE5: NovaScreen (NVS) Enzymatic Assay for human Phosphodiesterase 5 (PDE5) (AID 2283194)).
Experimental: NVS_ENZ_hPDE5 is a biochemical, single-readout assay that uses extracted gene-proteins in a cell-free assay. Measurements were taken 1 hour after chemical dosing in a 384-well plate.NVS_ENZ_hPDE5 is one of one assay component(s) measured or calculated from the NVS_ENZ_hPDE5 assay. It is designed to make measurements of enzyme activity, a form of enzyme reporter, as detected with fluorescence intensity signals by Fluorescence and electrophoretic mobility shift technology.Data from the assay component NVS_ENZ_hPDE5 was analyzed into 1 assay endpoint. This assay endpoint, NVS_ENZ_hPDE5, was analyzed in the positive analysis fitting direction relative to DMSO as the negative control and baseline of activity. Using a type of enzyme reporter, loss-of-signal activity can be used to understand changes in the enzymatic activity as they relate to the gene PDE5A. Furthermore, this assay endpoint can be referred to as a primary readout, because this assay has produced multiple assay endpoints where this one serves a enzymatic activity function. To generalize the intended target to other relatable targets, this assay endpoint is annotated to the esterase intended target family, where the subfamily is phosphodiesterase.
Binding assays used specific radioligands (tritiated, iodinated) with non-radioactive competitive displacement ligands in agonist or antagonist protocols (as indicated) and various reference compounds and inhibitors to titrate specific binding to receptors and transporters. Most enzyme assays (CYPs, kinases, phosphatases, proteases, HDACs) used recombinant protein and specific substrates (fluorescence mostly, some colorimetric and radioactive) and inhibitors, followed by a biochemical separation of substrate and product. All assays for the biochemical HTS were initially run in duplicate at a single concentration (10 uM for CYP450 assays and 25 uM for all others). […] Each assay was run with positive and negative controls, and concurrent controls on every plate. The follow-up (secondary) screen tested active chemical-pairs in concentration series, as well as a few additional assays not tested in the primary screen, some selected negative inactives, and several cases re-run in the concentration series for confirmatory purposes.

| Compound | AC50 | outcome |
| --- | --- | --- |
| FC(F)(F)C(F)(F)C(F)(F)C(F)(F)C(F)(F)C(F)(F)CCI | 19.7 µM (active) | – |
| Cc1nc(-c2ccc3c(c2)CCN(CCC2CCC(NC(=O)/C=C/c4ccc(F)cc4)CC2)CC3)no1 (stereo not drawn) | – | inactive |
| CC(=O)Oc1ccccc1C(=O)O | – | inactive |
| O=c1[nH]cc(F)c(=O)[nH]1 | – | inactive |
| CCc1c(C(=O)NN2CCCCC2)nn(-c2ccc(Cl)cc2Cl)c1-c1ccc(Br)cc1 | – | inactive |
| CNC(=O)[C@H]1O[C@@H](n2cnc3c(NCc4cc(Cl)ccc4OCc4cc(C)no4)ncnc32)[C@H](O)[C@@H]1N | – | inactive |
| O=C(N[C@@H](Cc1ccccc1)[C@@H](O)C(=O)N1C[C@@H](O)[C@@H](O)C1)c1cc2cc(Cl)ccc2[nH]1 | – | inactive |
| Nc1ccccc1N | 18.1 µM (active) | – |
| CC1=C(/C=C/C(C)=C/C=C/C(C)=C/CO)C(C)(C)CCC1 | – | inactive |
| Cc1cc(NC(=O)C(=O)O)cc(C)c1Oc1ccc(O)c2c1CCC2 | 8.94 µM (active) | – |
| CC=Cc1ccc(O)c(OC)c1 | – | inactive |
| Cc1cccc(C)c1O | – | inactive |
| Cc1ccc(C)c(C)c1 | – | inactive |
